Our source for the growth values is PubChem BioAssay (NCI).

Each structure is given as a SMILES string. “And” between values parts separate entries of the source, which are not always exact repeats. Equal values may be shown once. Compounds without any hit were thinned out: in the full panel of roughly 83,000, 20% have a hit.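 Plates (96-well) were seeded with cells, treated with compound at one concentration, and incubated for 48 hours before percent growth was determined.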 The source made the active and inactive calls. How the source made its calls: active means growth percent below 10; inactive means the rest.

The test system of the test is MDA-MB-468 breast. The experiment in a line: NCI-60 one-dose screen, 48 h (100 = growth as untreated, 0 = no growth, -100 = all killed). The following applies: 10 µM unless noted.
For `CCCCCCCCCCCCCCCCCCNC(=O)[C@H]1CSC(c2ccc(OC)c(F)c2)N1` (stereo not given in full), the growth was 76.9% (inactive).

For `CCCCC(CC)CN=C(N)NC(N)=NCCCCCCN=C(N)NC(N)=NCC(CC)CCCC` (stereo not given), the growth was -85.7% (active).

In the case of `Cc1ncc(C(=O)Nc2ccc(CN3CCN(C)CC3)c(C(F)(F)F)c2)cc1C#Cc1cnc(N)cc1C#N`, the growth is 68.2% (inactive).

Regarding `COC(=O)/C(CCC=C(C)C)=C1\[C@@H](OC(C)=O)C[C@@]2(C)[C@H]1C[C@@H](O)[C@H]1[C@@]3(C)CC[C@H](NCCN)[C@@H](C)[C@@H]3CC[C@@]12C`, the growth was 58.6% (inactive).

Take `COc1ccc(NC(=O)c2sc3nc4c(cc3c2N)C(O)CCC4)cc1` (stereo not given): the growth is 92.2% (inactive).

Regarding `C=CC(O)CCC` (stereo not given), the growth is 109% (inactive).

Take `COc1cc(/C=C/C(=O)c2cc(OC)c(OC)c(OC)c2)ccc1OCc1ccc(F)cc1`: the growth was 17.8% (inactive).

Regarding `CCOC(=O)c1ccc(NC(=O)Nc2ncc(Cl)cc2Cl)cc1`, the growth was 95.1% (inactive).

Consider `COC(c1ccc2c(c1)OCO2)C(C)Br` (stereo not given), for which the growth is 93.4% (inactive).

In the case of `O=C1CCCN1C1CCN2CCCc3cccc1c32` (stereo not given), the growth was 118% (inactive).

Take `CC/C(=C(\c1ccccc1)c1ccc(OCCN(C)C)cc1)c1ccccc1`: the growth was -13.3% (active).

`C=CCn1c(C)nc2cc(Nc3nc(Cl)nc4ccccc34)ccc21`: the growth was 83.7% (inactive).

`CN(C)c1ccc(O)c2c1CC1CC3C(N(C)C)C(=O)C(C(N)=O)=C(O)C3(O)C(=O)C1=C2O` (stereo not given): the growth was 36.7% (inactive).

For the compound `O=C(/C=C\c1ccco1)/C=C/c1ccco1`, the growth was 102% (inactive).

`O=C(O)c1ccc2c(c1)C(=O)N(Cc1ccccc1)C2=O`: the growth is 96.2% (inactive).

For `CCC(=O)Oc1ccc2c(c1)CC[C@@H]1[C@@H]2CC[C@]2(C)C[C@H](OC(=O)CC)C[C@@H]12`, the growth is 47.9% (inactive).

As to `COc1ccc(NC(=O)CSc2nnc(-c3cc(-c4ccc(S(N)(=O)=O)cc4)nc4ccccc34)n2-c2ccccc2)cc1`, the growth was 86.4% (inactive).

`COc1ccc(-c2cn(-c3ccccc3)c(-c3ccccc3)n2)cc1OC`: the growth was 9.76% (active).

As for `C=C(C)[C@@H]1CC[C@]2(COS(C)(=O)=O)CC[C@]3(C)[C@H](CC[C@@H]4[C@@]5(C)CCCNC(C)(C)[C@@H]5CC[C@]43C)[C@@H]12`, the growth was 49.9% (inactive).

Regarding `O=C1NC(=O)C2(CCc3ccccc32)N1` (stereo not given), the growth is 106% (inactive).

As for `CCNc1nc2c(cnn2C)c(=O)[nH]1`, the growth is 97.4% (inactive).

As for `COc1cccc(-c2nn(-c3ccccc3)cc2-c2ccnc(NCCCNS(=O)(=O)c3ccccc3)c2)c1`, the growth is 8.98% (active).

Regarding `COc1ccc(-c2nc(-c3cn(C)c4ncccc34)cs2)cc1`, the growth was -6.3% [100 µM] (active).

As to `COc1cc(-c2nc(-c3ccccc3)c(-c3ccccc3)[nH]2)cc(OC)c1O`, the growth is -49.2% (active).

As for `C#Cc1cc(C(=O)Nc2ccc(CN3CCN(C)CC3)c(C(F)(F)F)c2)ccc1C`, the growth is 66.5% (inactive).

As for `Cc1cccc2c1O/C(=C\c1ncc([N+](=O)[O-])n1C)C2=O`, the growth is -12.6% (active).

As for `CCN(CC)CCCNc1cc(OC)c(OC)c2cccnc12`, the growth was 90.5% (inactive).

For `COc1ccc(N=Cc2c(O)ccc3c2oc2cc(Cl)c(O)c(Cl)c23)cc1`, the growth was 72.5% (inactive).

Consider `COc1cc2nc(N3CCN(C(=O)C4COc5ccccc5O4)CC3)nc(N)c2cc1OC` (stereo not given), for which the growth was 78.2% (inactive) and 104% (inactive).

On to `COc1ccc(N2CCN(C(=O)CSc3ccc(-c4nc5cc(C)c(C)cc5[nH]4)cn3)CC2)cc1`, for which the growth was 49.5% (inactive).

In the case of `CC(=O)N1c2ccccc2NC2=C(C(=O)N(Cc3ccccc3)C2(C)C)C1c1ccco1` (stereo not given), the growth was -1.86% (active).

Consider `COc1ccc2nc(-c3c(-c4ccccc4)nc4ncccn34)[nH]c2c1`, for which the growth was 89.4% (inactive).

As to `CC(=O)CC(c1cccs1)c1c(-c2ccccc2)[nH]c2ccccc12` (stereo not given), the growth was 100% (inactive).

With `CCOc1nc(-c2ccccc2)cc2c(O)c(C(=O)N/N=C/c3ccccc3O)[nH]c(=O)c12`, the growth is 88.6% (inactive).

With `COc1ccc2c(c1)OC1=C(C(=O)OC1)C2c1cc(OC)c2c(c1)OCO2` (stereo not given), the growth is -7.16% (active).

`O=C1CCCc2nc3sc4c(=O)n(-c5ccccc5Cl)nnc4c3cc21`: the growth is 85.9% (inactive).

Turning to `CC(=O)NC(C)(C)C(=O)N[C@@H](C)C(=O)NC(C)(C)C(=O)N[C@@H](C)C(=O)NC(C)(C)C(=O)N[C@@H](C)C(=O)N[C@@H](CCC(N)=O)C(=O)NC(C)(C)C(=O)N[C@H](C(=O)NC(C)(C)C(=O)NCC(=O)N[C@@H](CC(C)C)C(=O)NC(C)(C)C(=O)N1CCC[C@H]1C(=O)N[C@H](C(=O)NC(C)(C)C(=O)NC(C)(C)C(=O)N[C@@H](CCC(N)=O)C(=O)N[C@@H](CCC(N)=O)C(=O)N[C@H](CO)CC1CCCCC1)C(C)C)C(C)C`, the growth is 3.04% [5 µM] (active).

`CN1CCN(S(=O)(=O)O[C@@H]2C(=O)N(c3cc4c5ccccc5ccc4c4ccccc34)[C@H]2c2ccc(F)cn2)CC1`: the growth was 90.8% (inactive).

On to `O=C(CCOCCNC(=O)COc1ccc2c(c1)OCC(c1ccc(F)cc1)C2=O)NCCCC(O)(P(=O)(O)O)P(=O)(O)O` (stereo not given), for which the growth is 106% (inactive).

As to `CCCOS(=O)(=O)c1ccccc1`, the growth was 108% (inactive).
